# Measurements published in PubChem BioAssay AID430 (Sanford-Burnham Center for Chemical Genomics, 2006).
# Screen size: about 63,000 compounds; about 1,100 (1.7%) were called active. The sample holds actives, similar compounds and a random draw of the others, so the mix is not that of the screen. Measured potencies and affinities stand elsewhere. Unmarked numbers belong to inactive results. Rule as the data show it: active = cytotoxicity above about 50%; inactive = the rest.
# Assay: cytotoxicity in HPDE-C7 cells, cell-based, fluorescence, HTS (AID 430);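 also: cells exposed to compound for 48 hours before viability readout; 0% = vehicle and 100% = reference cytotoxic drug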
# Conditions: HPDE-C7 pancreatic duct cells viability, at 10 µM, hits give high values
row,Structure (SMILES),cytotoxicity
1,COc1ccc(CNC(=O)c2cnc3scc(C)n3c2=O)cc1,-6.4%
2,COc1ccc(-c2ccc(SCC(=O)NCc3ccco3)nn2)cc1OC,7.2%
3,Cc1ccc(OCC(=O)N2CCN(C(=O)Cc3ccccc3)CC2)cc1,-0.3%
4,Clc1ccc2nc(CN3CCCc4ccccc43)cn2c1,23.1%
5,COc1ccc(CCN2CC(C#N)=C3c4cc(OC)c(OC)cc4CCN3C2)cc1OC,-1.5%
6,CCN1C(=O)CC(N2CCC(C(=O)OC)CC2)C1=O (stereo not drawn),-6.2%
7,CCOc1ccc(S(=O)(=O)Nc2cc(Cl)ccc2O)cc1,67.2% (active)
8,O=C(CN(C1CCCCC1)S(=O)(=O)c1ccc(Cl)cc1)NCc1ccncc1,-8.9%
9,COc1ccc(Nc2cc(=O)n(C3CCCCC3)c(=O)[nH]2)c(OC)c1,-11.4%
10,O=C(Nc1ccc2oc(-c3ccccc3F)nc2c1)c1ccc2c(c1)OCCO2,46.2%
11,Clc1ccc(OCc2nc(-c3ccncc3)no2)c(Cl)c1,-6.9%
12,COc1ccccc1NS(=O)(=O)c1ccc(NC(C)=O)cc1,-0.5%
13,COc1ccc(C(=O)c2coc3ccc(O)c(CN4CCCCC4)c23)cc1,14.9%
14,Cc1cc(C)nc(N2CCC(C(=O)N3CCN(c4cc(Cl)ccc4C)CC3)CC2)n1,59.5% (active)
15,Cc1nnc(Sc2nc(Sc3nnc(C)s3)nc(N3CCN(C)CC3)n2)s1,81.3% (active)
16,O=C(C1CC1)N1CCc2cc(Br)cc(S(=O)(=O)NCCN3CCOCC3)c21,-14.7%
17,C/C=C(/C(=C/C)c1ccc(O)cc1)c1ccc(O)cc1,106% (active)
18,CCc1c(O)nc(SCC(=O)Nc2ccccc2)n(-c2ccccc2)c1=O,23%
19,COc1cccc(C2C=C(c3ccc(Br)s3)Nc3ncnn32)c1OC (stereo not drawn),-9.3%
20,COc1ccc(C(NC(=O)c2ccco2)c2ccc(OC)c(OC)c2)cc1OC,-8.3%
21,O=C1C(c2ccncc2)=C(O)c2ccccc21,-1.4%
22,Cc1nn(Cc2ccc(Cl)cc2)c(C)c1NC(=O)c1cc(-c2ccc3c(c2)OCO3)on1,35.4%
23,c1ccc(-c2nc(-n3ccnc3)nc(-n3ccnc3)n2)cc1,20.1%
24,O=c1oc(-c2cc3ccccc3o2)nc2sc3c(c12)CCCC3,51.3% (active)

row,Structure (SMILES),cytotoxicity
1,COc1ccc(C2=CC(c3c(C)nn(-c4ccccc4)c3Cl)n3nnnc3N2)cc1OC (stereo not drawn),72.4% (active)
2,C/C=C(\CS(=O)(=O)c1ccccc1)S(=O)(=O)c1ccccc1,35.4%
3,COc1ccc(NC(C)=O)cc1NC(=O)CSc1nnc(-c2ccccc2)n1N,-1.2%
4,O=C(Nc1ccc2c(c1)OCO2)c1cc2n(n1)C(C(F)(F)F)CC(c1ccccc1)N2 (stereo not drawn),64.2% (active)
5,Cc1cccc(NC(=O)C2CCCN(S(=O)(=O)c3cccc4cccnc34)C2)c1 (stereo not drawn),-12.3%
6,COc1ccccc1-c1cc(C(F)(F)F)nc(N2CCN(c3ccccc3)CC2)n1,29.8%
7,O=C(Nc1ccccn1)c1ccc2ccccc2n1,-1.6%
8,O=C(NC1CCS(=O)(=O)C1)c1ccccc1C(=O)c1ccccc1 (stereo not drawn),-4.3%
9,CCc1nc2ccccc2c(NC(=O)CN2CCC(C)CC2)c1C,8.8%
10,Cc1cc(C(=O)N2CCN(S(C)(=O)=O)CC2)sc1-c1ccccc1,-3%
11,CCOc1ccc(NS(=O)(=O)c2ccc(NS(C)(=O)=O)cc2)cc1,-4.7%
12,CCOC(=O)c1ccccc1NC(=O)c1ccccc1SC,25.3%
13,CCCn1c(Sc2nnnn2-c2ccccc2)n[nH]c1=O,-7.4%
14,Fc1cccc2sc(Nc3nnc(-c4ccccc4)o3)nc12,53.3% (active)
15,O=C(Nc1ccccc1N1CCN(c2ccc(F)cc2)CC1)C1CCCCC1,-6.3%
16,Cc1nc(NC(=O)CSc2nc3cccnc3n2C2CCCCC2)sc1C,9.2%
17,CN1CC2(Cc3c1ccc1ccccc31)C(=O)OC(C)(C)OC2=O,80.9% (active)
18,CCCCCCN=CC1=C(O)C(C(=O)OC)C(C)(C)CC1=O (stereo not drawn),20.5%
19,Cc1ccc(C)c(CN2CCCNC2=O)c1,-5.7%
20,COc1ccc(C2c3c(-c4ccccc4O)n[nH]c3C(=O)N2CCc2ccc(OC)c(OC)c2)cc1 (stereo not drawn),36.9%
21,CC(=NCC1CCNCC1)C1=C(O)CC(C)(C)CC1=O,-8.1%
22,CCCNC(=O)c1cc(-c2ccco2)on1,-2.4%
23,COCCNC(=O)C(c1ccc(Cl)cc1)N(C(=O)CCC(=O)Nc1ccccn1)C1CCCC1 (stereo not drawn),-1.7%
24,COc1ccc(C2=NOC(C(=O)N3CCOCC3)C2)cc1OC (stereo not drawn),-3.2%
